The subject of the test is RARa homodimer (NR concentration 270 nM). The test can be described thus: PBM binding z-score (relative to random genomic background probes); higher = stronger binding; sequences stand for … in GC…GCGATTGACAGCGTAGAATGAAGG
Put shortly:
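Ligand-free nuclear receptor dimers were applied to custom Agilent 4×180K protein-binding microarrays whose double-stranded probes carried direct-repeat seeds, single-nucleotide variants, half-site ablations and random human genomic background sequences in 34-nt variable regions. Incubation lasted 1 h. Binding z-scores were computed against the random background probes from regression-normalized fluorescence.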
Consider AGAACGAGGGCACGCTGAGTTCATAGCAGAGTAG, for which the PBM binding z-score is -0.449.

Consider GATACAGGGTCAGCTAGAGGACAGAGTATGGAAA, for which the PBM binding z-score stood at 0.599.

The sequence AGTCAAAGTTCATCTAGGTAACGTAGGATATGCT showed a PBM binding z-score of 1.67.

GGAACGAGGACAAGTTGATAGCAGAGTTTGATGG gave a PBM binding z-score of -0.522.

As to GCTGCTAGGTCTGGTTGGTCAGCTAACGGGTACG, the PBM binding z-score is -0.893.

The sequence AGAATGAGGTAATACGTAGATCAGGGAAGAAAGT came in with a PBM binding z-score of 0.262.

The sequence AGAACGAGGGCACGCTGAGTTGATGGCAGAGTAG showed a PBM binding z-score of -0.371.

TCACGGAGGACACGAAAGGTCAGAGCTCGACATC: the PBM binding z-score amounted to 1.27.

TCTTGTAGATAAGCAGGTTAAGAAAGCTGGCCAA: the PBM binding z-score amounted to 0.154.

For the sequence CCTAGTTGGTCAGGAGGTTACACACCGGATATGA, the PBM binding z-score stood at 0.725.

TCTGCTAGGTCAGTTGGTCAGCCAACGAGCTGCC yielded a PBM binding z-score of -1.63.

Sequence CATCCAAGGTCAGAGAGGTCAGTGAATGCCGAGT gave a PBM binding z-score of 3.06.

Regarding TCAAGCAGGCCAGAGGGTCACTCAAGAGGTACGG, the PBM binding z-score is -0.42.

The sequence AATACAGGGTCACTAGGCGAGAGTAGGTACGAAT returned a PBM binding z-score of 1.4.

For the sequence CCTACTTGGTCAGGAGGTCACACACCGGATATGA, the PBM binding z-score came to 2.31.

As to GGAACGAGGGCAAAGATGATAGCATCTGTCGACG, the PBM binding z-score was -0.373.

Sequence CCTACAGGGCCACGAAAGGTCATTGATTCAGTGA returned a PBM binding z-score of 1.07.

As for TTACCAAGGTGTAGGTCGTTGATCCCTCTGTAGA, the PBM binding z-score was -0.329.

On to CGAACTACGTCAGAACAGGACAGTGAAGGATGAT, for which the PBM binding z-score was -0.0605.

In turn, CCTACTGGGCCACGGAAGGTCATTGATTCAGTGA came in with a PBM binding z-score of 0.0822.

For CCTAGTTGGTCAAGAGGTCACACACCGGATATGA, the PBM binding z-score came out at 1.6.

In turn, TCTTGTAGATTAACAGGAGGTTAAGAAAGATCGA showed a PBM binding z-score of 0.212.

CGTCCAAGGTCAAAGGTCGGTGAAGAGATGACGG: the PBM binding z-score was found to be 0.478.

As to GCTGCTAGGTCAGATTGGTCAGCTAACGGGTACG, the PBM binding z-score was -0.468.

Consider TCTAGTAGATCAACAGGAGGTTAAGAAAGATCGA, for which the PBM binding z-score was 0.751.

With ACTATTAGTTGACTTAGGCCAACCGATACGACGC, the PBM binding z-score is 0.685.

Turning to TATACAGGGTCATAGGCCAGAGTACGAATGTCGA, the PBM binding z-score was 1.43.

In the case of GCTCGGATGACAAGGTCAGAGCTTTGTCCGTAGA, the PBM binding z-score was -1.1.

Sequence CGTCCAAGGTCAATGCTAGGTCGGTGAAAGCATT displayed a PBM binding z-score of 0.419.

Turning to TCTATTAGTTGACTAGGGCAACCGAAACAGCGGA, the PBM binding z-score was determined as 0.68.

Regarding TTGCCAAGGTGAAGGTCGTTGATCCCTCTGTAGA, the PBM binding z-score was -0.87.

As to TCTCGGAGGACACGATGGTCAGAGCTTTCCAGAG, the PBM binding z-score was -0.829.

With TCTATTAGTTGATTAGGGCAACTGAAACAGCGGA, the PBM binding z-score came out at 0.703.

TCTTGTAGATGAAAGGTTAAGAAAGCCGAAGCCT yielded a PBM binding z-score of 0.435.

On to TCAGACATGTGAAGGTAACTCAGGTACGCAGTCG, for which the PBM binding z-score was 0.114.

As to ATATGTAGGTTAATGGTCATTCAGGTTGGTTCGC, the PBM binding z-score is 1.49.

ACTATTAGTTGAGACAAGGGCAACCGATAGGTTG: the PBM binding z-score amounted to 0.821.

With GCTGCTAGGTCCACTGATGGTCAGCTAAAGCTCG, the PBM binding z-score was -1.55.

TTACCAAGGTGAAGGTCCTTGATCCCTCTGTAGA showed a PBM binding z-score of -0.146.

CAAACTAGGTCACGAAAGGTCAATGTCGAATGAC displayed a PBM binding z-score of 1.91.

Source of the values: the supplement of paper PMC6555819.
